Screens deposited in PubChem by NMMLSC.
An excerpt weighted towards active compounds, which were near 1.8% of everything screened.
Myeloid diff 2: induction of myeloid progenitor differentiation, primary screen, cell-based, flow cytometry, MLPCN library. ER-HoxA9 myeloid progenitors, lysozyme-GFP differentiation. calls only at 10 µM. 360,000 compounds, 1% hits. AID 624256, 2012;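 active means normalized GFP-positive differentiation at or above the plate's own cutoff, the solvent-only control mean plus 3 SD; inconclusive means no clear call, values can overlap the other calls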;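 further: cells exposed to compound for four days before flow analysis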
ABCB6 inh MLPCN: ABCB6 transporter inhibitors, primary screen, K562-ABCB6 cells, flow cytometry, MLPCN library; ATP-binding cassette sub-family B member 6 (Homo sapiens), Q9NP58; K562-ABCB6 porphyrin accumulation, 1 h; hits give low values; fluorescence ratio to DMSO, % at 10 µM; 360,000 compounds, 0.19% hits;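 active means fluorescence ratio to DMSO below 75%, the collection mean minus 3 SD; inconclusive means too few cells collected in the well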;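 further: signal is porphyrin accumulated inside mitochondria; 100% equals median channel fluorescence of DMSO control wells; lower ratio means ABCB6 inhibition with less porphyrin fluorescence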
Target sequence (Q9NP58 whole entry, looked up): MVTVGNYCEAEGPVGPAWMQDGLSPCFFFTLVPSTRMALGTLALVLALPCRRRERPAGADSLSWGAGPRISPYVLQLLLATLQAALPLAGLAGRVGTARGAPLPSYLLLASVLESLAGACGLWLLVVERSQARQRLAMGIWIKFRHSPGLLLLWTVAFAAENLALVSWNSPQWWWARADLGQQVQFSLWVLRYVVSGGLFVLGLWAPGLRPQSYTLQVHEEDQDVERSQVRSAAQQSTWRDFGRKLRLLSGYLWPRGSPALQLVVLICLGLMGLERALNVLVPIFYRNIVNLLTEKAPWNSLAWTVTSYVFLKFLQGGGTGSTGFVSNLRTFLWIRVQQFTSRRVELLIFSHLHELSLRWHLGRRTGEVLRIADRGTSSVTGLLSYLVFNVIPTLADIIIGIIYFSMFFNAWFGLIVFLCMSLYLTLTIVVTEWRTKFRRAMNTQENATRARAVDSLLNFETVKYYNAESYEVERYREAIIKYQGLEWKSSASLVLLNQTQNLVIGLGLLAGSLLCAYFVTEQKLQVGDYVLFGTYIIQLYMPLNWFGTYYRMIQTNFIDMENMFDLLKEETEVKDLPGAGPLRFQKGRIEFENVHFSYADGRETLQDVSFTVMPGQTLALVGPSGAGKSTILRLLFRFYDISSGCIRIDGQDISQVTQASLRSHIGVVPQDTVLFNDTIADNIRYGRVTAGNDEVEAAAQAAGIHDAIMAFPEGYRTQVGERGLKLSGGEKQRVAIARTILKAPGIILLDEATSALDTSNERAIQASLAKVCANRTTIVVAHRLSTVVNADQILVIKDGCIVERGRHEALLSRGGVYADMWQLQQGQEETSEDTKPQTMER
Granule exo inh: LAMP-1 surface exposure blockers, TALL-104 cells – cell-based, flow cytometry, MLPCN library, primary screen. AID 651702, 2012. 360,000 compounds, 0.66% hits. inhibition, % at 10 µM. TALL-104 LAMP-1 surface exposure; cells stimulated with thapsigargin and PMA;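 active means inhibition above about 55%, limit read from the data; inconclusive means no clear call, values can overlap the other calls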
ABCB6 inh CP1: ABCB6 transporter inhibitors, confirmation, K562-ABCB6 cells, flow cytometry, cherry pick 1 | 700 tested, under 10 active | ratio response (% of DMSO), % at 10 µM | shares compounds with ABCB6 inh MLPCN | AID 602430, 2012 | K562-ABCB6 porphyrin accumulation, 1 h; hits give low values;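 active means repeat-averaged ratio response below 75% of DMSO, the collection mean minus 3 SD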;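 further: median porphyrin fluorescence at 575 nm with 488 nm excitation from mitochondria; lower ratio means less porphyrin signal so ABCB6 inhibition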
Numbers without * were called inactive; i = inactive; ? = inconclusive; . = no result given; + = active, no number.

SMILES	Myeloid diff 2	ABCB6 inh MLPCN	Granule exo inh	ABCB6 inh CP1
CN(C)c1ccc2c(c1)Sc1cc(N(C)C)ccc1N2C(=O)c1ccccc1	i	73.0*	-26.0	94.0
O=C(O)[C@H]1CCCC[C@H]1C(=O)Nc1ccc(S(=O)(=O)N2CCOCC2)cc1	.	101.0	-16.3	.
O=C(N[C@H]1C/C=C\C[C@H](CC(=O)N(CCO)Cc2ccccc2)C(=O)N[C@@H](c2ccccc2)COC1=O)OCC1c2ccccc2-c2ccccc21	i	96.0	3.2	.
COc1ccc(S(=O)(=O)N2CCN(C(=O)CSC(=S)N3CCCC3)CC2)cc1	i	98.0	-1.0	.
O=C(Nc1sc2c(c1C(=O)O)CCCC2)c1cccs1	i	101.0	1.1	.
Fc1ccccc1OCCCN1CCOCC1	i	74.0*	-2.4	99.0
CC(Sc1nc2ccccc2c(=O)n1C)C(=O)N(C)C1CCCCC1 (centres undefined)	i	74.0*	2.2	100.0
Cc1cc2ccccc2n2c(SCC(=O)Nc3ccc(S(=O)(=O)N4CCCCC4)cc3)nnc12	i	77.0	-8.4	.
O=C(Nc1cccnc1)c1ccc2nc(-c3ccccc3)c(-c3ccccc3)nc2c1	+	193.0	0.9	.
O=S1(=O)CC(N2CCN(CCO)CC2)CN1Cc1cn(Cc2ccc(F)cc2)nn1 (centres undefined)	i	99.0	-1.8	.
C=CCc1cc(C=Nc2ccc(N3CCOCC3)cc2)cc(OCC)c1O	i	98.0	6.6	.
CCCCN(CC)C(=O)Cn1ncc2c3ccccc3n(CCC)c2c1=O	i	94.0	-8.0	.
CC(C)C(NC(=O)c1ccccc1)C(=O)OCC(=O)N1CCCCC1 (centres undefined)	i	97.0	7.2	.
COc1cccc(N(C(=O)CCl)C(C(=O)NCCc2ccccc2)c2cccs2)c1 (centres undefined)	i	104.0	14.2	.
CC(=O)c1ccc(OCc2cc(C(=O)N3CC4C[C@@H]5CC3C[C@H](C4)C5)no2)cc1	i	98.0	-1.6	.
CC1=Nc2ccc(C)cc2/C1=C/c1c(N)n2nc(CC(=O)N3CCOCC3)sc2nc1=O	i	104.0	-1.0	.
CCOC(=O)c1[nH]c2ccc(Cl)cc2c1NC(=O)/C=C/c1ccc2c(c1)OCO2	i	96.0	2.9	.
COc1cc2c(cc1OC)C1(Nc3c-2c(C)nn3-c2ccccc2)C(=O)Nc2ccccc21 (centres undefined)	+	126.0	8.3	.
CC(C)C[C@H]1CN(CCCC[C@H]2CNC(=O)C(=O)N2CC2CCCCC2)C(=O)C(=O)N1Cc1ccccc1	i	94.0	-4.7	.
CCN(CC)c1ccc(C(=O)OCC(=O)N(C)Cc2ccccc2)cc1	i	65.0*	-0.3	100.0
O=C(NCCc1csc(-c2cccnc2)n1)c1ccc(Cl)cc1	i	74.0*	-0.5	101.0
COc1cc2ccccc2cc1C(=O)Nc1ccc(C)cn1	i	98.0	-0.8	.
CCOC(=O)Nc1sc2c(c1C(=O)OCC)CCC2	i	98.0	-0.7	.
COc1ccc(CCNCC(O)COc2cccc(Br)c2)cc1OC (centres undefined)	i	102.0	8.7	.
COc1ccc(CCC(=O)Nc2ccc(S(=O)(=O)Nc3nccc(C)n3)cc2)cc1	i	95.0	12.0	.
SMILES	Myeloid diff 2	ABCB6 inh MLPCN	Granule exo inh	ABCB6 inh CP1
COc1ccc(/C=C2/C(=O)OCc3cc(OC)c(OC)cc32)cc1	.	65.0*	4.9	97.0
COc1ccc(Cc2nnc(SCC(=O)N3CCN(c4ccccc4)CC3)o2)cc1	i	99.0	-2.0	.
N#C/C(=C\c1ccc(-c2ccc(C(=O)O)cc2)o1)c1nc2ccccc2[nH]1	+	217.0	0.1	.
Cc1ccc(/C=C/C(=O)Nc2cccc(S(=O)(=O)N3CCOCC3)c2)o1	+	104.0	-6.4	.
Nc1c(N(Cc2ccccc2)C(=O)COc2ccc(F)cc2Cl)c(=O)[nH]c(=O)n1Cc1ccccc1	i	97.0	6.8	.
CC(=O)N1CCN(CC(=O)Nc2ccc(C)c(S(=O)(=O)N(C)C)c2)CC1	i	102.0	0.0	.
CC1(C)CC(=O)c2cc(C(=O)NC3CCSC3=O)c(=O)n(-c3ccc(Cl)cc3)c2C1 (centres undefined)	i	63.0*	-11.6	101.0
COc1cc(/C=c2\sc3n(c2=O)CCCN=3)ccc1O	i	114.0	2.2	.
C[C@@]12C(=O)N(c3cccc(F)c3)C(=O)N1[C@H](c1ccc(Cl)cc1)[C@@H]1C(=O)N(C3CCCCC3)C(=O)[C@@H]12	i	94.0	1.4	.
Cc1cc(Br)ccc1SCC(=O)OCC(=O)NC(C)c1ccccc1 (centres undefined)	i	99.0	0.8	.
